This is a sample that favours compounds with a hit; in the whole collection about 6.1% have one here.
Luciferase inh – blocks Photinus pyralis firefly luciferase activity; P08659; purified firefly luciferase, luminescence, 8 min; Potency, µM (highest dose often 57.1 µM), for inactives: at the highest dose activity change, negative = inhibition, usual class: inhibitors; actives 2.2% (n = 72,000); also: % is scaled to controls: 0 for no effect and ±100 for the full control effect; nearly all actives have a fitted effect of over 40% in size
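Inhibition of light generation by firefly luciferase from ATP and luciferin was profiled with concentration-response curves per sample, ATP held at 10 uM within the enzyme's linear range. Plates were read by luminescence after an 8-minute ambient incubation.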
PK Bst – alters activity of Bacillus stearothermophilus pyruvate kinase; purified pyruvate kinase, luminescence ATP production; ribose 5-phosphate activator present at AC10; Potency, µM; actives 1.2% (n = 51,000); AID 361; in the data active = potency below about 11 µM; inconclusive = mostly about 12 µM to 25 µM;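 the screen sought inhibitors and activators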;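 also: scaled between full activation by ribose 5 phosphate and full inhibition by luteolin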
GBA mod – human lysosomal glucosylceramidase modulation; P04062; purified enzyme, resorufin glucoside fluorescence (screen aimed at inhibitors), 20 min; Potency, µM; actives 1.1% (n = 48,000); in the data active = potency below about 15 µM; inconclusive = mostly about 16 µM to 33 µM;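 also: the screen sought inhibitors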
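Wild-type enzyme at 0.2 nM final in 50mM citric acid/KH2PO4, 10mM sodium taurocholate, 0.01% tween-20, pH 5.9, with resorufin beta-D-glucopyranoside at 30 uM final. Compounds titrated, 20 min at RT, red fluorescence read; AC50 from titration.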
HEK293 cAMP ctrl – parental HEK293 cAMP activation (counter-screen) | parental HEK293 CNG cAMP sensor, membrane potential fluorescence | Potency, µM (series often up to 57.1 µM), without a hit: top-dose activation, usual class: activators | actives 2.5% (n = 73,000); also: % of control where 0% means no effect; nearly all actives have a fitted effect of over 55% in size
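Counterscreen for endogenous-receptor signalling: CNG-channel HEK 293 cells report cAMP rise by membrane depolarization. After 60 min dye equilibration with 100 uM RO 20-1724, compounds incubated 30 min before bottom-read fluorescence at 590 nm.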
ERK AVP inh – inhibitors of vasopressin-stimulated ERK signaling pathway; Potency, µM (doses to about 57.5 µM), inactives show top-dose activity, negative = inhibition, hits mostly inhibitors; actives 0.99% (n = 72,000); HEK293-V1b, vasopressin-stimulated pERK AlphaScreen; also: % is scaled to controls: 0 for no effect and ±100 for the full control effect; nearly all actives have a fitted effect of over 55% in size
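qHTS, compounds titrated on V1b-expressing HEK293 cells. Preincubation 30 min at 37C, vasopressin 25 nM for 5 min, lysis 10 min, bead incubation 5 hr at room temperature.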
TSHR ag – agonists of human thyroid stimulating hormone receptor; HEK293-CNG-TSHR cells (CNG channel as cAMP sensor), membrane potential dye, cAMP; Potency, µM (doses to about 57.1 µM), for inactives: top-dose activation, most hits filed as activators; actives 0.48% (n = 73,000); AID 926; active = well fitted activation curve with a large enough effect in the main read-out, with a control signal flat, not every such curve was filed as active; inconclusive = small, poorly fitted or top-dose-only effect, or a change in a side signal; inactive = no such curve, though single readings can be large or run the other way; % of control where 0% means no effect;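 also: the control signal comes from parental cells without the receptor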
Target sequence (P16473 whole entry, looked up): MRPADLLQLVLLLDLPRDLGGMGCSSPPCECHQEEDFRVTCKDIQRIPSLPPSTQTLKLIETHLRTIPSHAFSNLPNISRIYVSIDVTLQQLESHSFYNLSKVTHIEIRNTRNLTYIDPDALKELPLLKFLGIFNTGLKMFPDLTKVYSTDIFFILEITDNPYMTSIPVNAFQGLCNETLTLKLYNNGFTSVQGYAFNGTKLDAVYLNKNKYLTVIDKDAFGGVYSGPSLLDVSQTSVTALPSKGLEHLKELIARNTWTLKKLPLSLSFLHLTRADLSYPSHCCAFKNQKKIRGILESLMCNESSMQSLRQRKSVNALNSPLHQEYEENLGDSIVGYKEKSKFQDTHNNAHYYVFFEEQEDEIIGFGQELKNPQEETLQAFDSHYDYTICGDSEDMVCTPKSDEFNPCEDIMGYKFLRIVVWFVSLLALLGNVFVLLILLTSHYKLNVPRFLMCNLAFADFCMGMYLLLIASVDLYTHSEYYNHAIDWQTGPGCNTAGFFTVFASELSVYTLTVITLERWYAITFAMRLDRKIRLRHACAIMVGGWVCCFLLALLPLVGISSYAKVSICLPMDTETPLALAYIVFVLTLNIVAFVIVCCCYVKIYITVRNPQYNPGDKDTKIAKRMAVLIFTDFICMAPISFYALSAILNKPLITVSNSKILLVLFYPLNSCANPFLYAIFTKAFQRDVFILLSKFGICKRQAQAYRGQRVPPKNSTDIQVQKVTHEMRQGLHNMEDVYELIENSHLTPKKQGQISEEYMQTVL
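cAMP rise detected as CNG-channel membrane depolarization by fluorescent dye (emission 590 nm), 30 min after compound, following 60 min dye loading containing 100 uM RO 20-1724 at room temperature. Cells: TSHR/CNG HEK 293, with parental CNG HEK 293 as control.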
Starred values were filed as active, the others as inactive; i = inactive; ? = inconclusive; . = no result given; [ ] = dose if it differs, or a comment. Unless noted, calls follow the shape of the dose curve; as a rule, active = well fitted curve in the direction sought with a large enough effect; inconclusive = small, poorly fitted or top-dose-only effect, or another doubt; inactive = no such curve, though single readings can be large; an effect the other way counts as inactive or inconclusive. Potency is read from the fitted curve at half-maximal effect.

SMILES	Luciferase inh	PK Bst	GBA mod	HEK293 cAMP ctrl	ERK AVP inh	TSHR ag
CCOC(=O)c1[nH]c2cc3c(cc2c1NC(=O)CN1CC(C)CC(C)C1)OCO3 (stereo not given)	-0.7%[25.5 µM]	3.49*	.	.	.	.
c1cncc(-c2nc(N3CCCCCC3)c3ccccc3n2)c1	0.6%	>57	>76.9	25.1µM*	20µM*	?
Cc1ccc(S(=O)(=O)NC(=O)OC23COCN2COC3)cc1	2.7%[11.4 µM]	.	.	15.9%[11.4 µM]	-10.0%[11.5 µM]	19.4%[11.4 µM]
COc1ccc(Nc2nc(OC)nc(N3CCN(c4ccc(OC)cc4)CC3)n2)cc1	-7.8%	.	.	-2.3%	?	-3.4%
CO[C@H]1COC(=O)[C@H](C)COC(=O)C/C=C\[C@@H](C)[C@H](OC)COC(=O)C/C=C\[C@@H]1C	2.0%[11.4 µM]	.	.	7.1%[11.4 µM]	5.4%[11.5 µM]	-7.3%[11.4 µM]
N#CCCN1CCN(C(=S)c2ccc(-c3cc(Cl)ccc3Cl)o2)CC1	-7.7%	>57	>76.9	?	-5.0%	?
O=C(Nc1c2c(nn1-c1ccc(Cl)cc1)CS(=O)(=O)C2)c1ccc2c(c1)OCO2	1.0%	>57	>76.9	25.1µM*	-22.5%	?
O=C(NCCCN1CCCCCC1)[C@@H](c1ccccc1)C1CCCCC1	2.9%	.	.	15.8µM*	18.8%	?
Cc1ccccc1OCC(O)Cn1c(=N)n(CCN2CCOCC2)c2ccccc21 (stereo not given)	5.8%	>57	i	10µM*	-10.8%	?
COc1nc(-c2ccccc2)ccc1-c1noc(-c2ccco2)n1	-24.0%	>57	i	16.8%	16.0%	4.2%
O=c1cc(-c2ccccc2)oc2cc(O)cc(O)c12	12.6µM*	.	.	1.9%[25.6 µM]	?	-2.8%[25.6 µM]
c1cncc(-c2nc(NCc3cccs3)c3ccccc3n2)c1	1.8%[2.29 µM]	.	.	14.1%	-23.2%	31.6µM*
COc1ccccc1CNc1ncncc1-c1ccccc1CN(C)C	-0.1%[2.29 µM]	.	.	16.4%	-2.3%	9.0%
O=C(Cn1cnc2c(cnn2-c2ccc(F)cc2)c1=O)N1CCCc2ccccc21	-1.5%	>57	>76.9	23.6%	?	23.7%
COC(=O)c1ccc(OCc2nc(N)nc(N3CCOCC3)n2)cc1	-0.6%	>57	>76.9	5.8%	7.2%	.
CCCCn1c(=N)n(CC(O)COc2ccccc2)c2ccccc21 (stereo not given)	0.1%	>57	?	1.26µM*	-9.4%	?
CCN1C(=O)[C@H]2[C@H]3[C@H](O)[C@H](O)C/C(=N/O[C@@H]4O[C@@H](COC(C)=O)[C@@H](OC(C)=O)[C@@H](OC(C)=O)[C@H]4OC(C)=O)[C@@H]3CC[C@@H]2C1=O	1.3%[11.4 µM]	.	.	1.3%[11.4 µM]	3.0%[11.5 µM]	-2.1%[11.4 µM]
COc1cc(NC(=O)c2cc3sccc3n2C)cc(OC)c1	12.6µM*	4.03*	.	?	-10.9%	?
O=C(c1ccccc1)[C@H](Nc1ccc2ccccc2c1)c1ccccc1	-20.9%[11.4 µM]	.	.	0.3%[11.4 µM]	-6.8%[11.5 µM]	-3.4%[11.4 µM]
Clc1ccc2nc(N3CCCCC3)[nH]c2c1	12.6µM*	i	.	?	-5.2%	?
CCC(C)(C(=O)NC1CCCCC1)N(Cc1ccco1)C(=O)c1ccc2c(c1)OCO2 (stereo not given)	1.7%	>57	>76.9	7.94µM*	-16.4%	?
COc1ccc(CNc2ncncc2-c2ccoc2)c(OC)c1	2.5%[2.29 µM]	.	.	10µM*	-9.6%	?
CCC(=O)c1ccc(OCC(=O)O)cc1	-5.4%	>57	>76.9	4.1%	12.8%	0.7%
CCOC(=O)c1oc2ccccc2c1CSc1nnnn1-c1ccc(OC)cc1	2.8%	>57	>76.9	15.8µM*	-10.4%	?
O=C(c1cc2c(s1)-c1ccccc1OC2)N1CCCC1	12.6µM*	.	.	15.3%	0.6%	21.8%
N#CCSc1nc2cc(C(=O)N3CCCC3)ccc2c(=O)n1Cc1ccccc1	-0.5%	>57	>76.9	10.7%	?	10.1%
COc1cc(CN2CCN(c3cccc(Cl)c3)CC2)cc(OC)c1OC	1.2%	>57	>76.9	25.9%	27.9%	20.0%
O=C(O)CCCn1nc(-c2ccccc2)c2ccccc21	1.3%	.	.	0.159µM*	.	?
